Records with an inconclusive call do not appear. For part of these data: Measured potencies and affinities stand elsewhere. The source made the active and inactive calls. Unless noted, no rule for the calls is given here.
Assays:
[1] = viability loss in pontine glioma line – cell-based, SU-DIPG-XXV, MIPE5.0, CellTiter-Glo, qHTS, dose response (AID 1347065; cut-off not given, nearly all actives have AC50 up to about 26 µM;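 also: cells exposed to compound for 48 hours before ATP readout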); conditions: CellTiter-Glo ATP luminescence
[2] = JHH-DIPG-1 glioma cell viability, MIPE5.0 library, CellTiter-Glo luminescence, qHTS (AID 1347067; cut-off not given, nearly all actives have AC50 up to about 26 µM;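 also: cells exposed to compound for 48 hours before readout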); conditions: JHH-DIPG-1 glioma viability, CellTiter-Glo ATP luminescence
[3] = SU-DIPG-XXV glioma cell viability, MIPE5.0 library, qHTS (AID 1347068; cut-off not given, nearly all actives have IC50 up to about 30 µM;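 as to IC50: cells exposed to compound for 48 hours before viability readout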)
[4] = SU-DIPG-VI glioma cell viability, MIPE4.0 library, CellTiter-Glo luminescence, qHTS (AID 1347066; cut-off not given, nearly all actives have AC50 up to about 30 µM;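 also: cells exposed to compound for 48 hours before readout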); conditions: CellTiter-Glo ATP luminescence
[5] = molecular target: Mitogen-activated protein kinase 7 (Homo sapiens) (UniProt Q13164); test: ERK5 transactivation activators in reporter cells, primary screen, cell-based, HTS (AID 1508626;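 active = luciferase signal above three times the same-plate solvent-only control wells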;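 also: luciferase driven by Gal4-ERK5 fusion binding five Gal4 sites before minimal TATA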); conditions: HeLa Gal4-ERK5 transactivation, 18 h, at 5 µM, stronger effect = higher value
[6] = rescue of polyQ-huntingtin neuronal dysfunction in worms, whole organism, C. elegans mechanosensory neurons, N-terminal huntingtin (AID 1599); conditions: touch response, stronger effect = higher value
[7] = inhibitors of mitochondrial cytochrome c release, biochemical, purified mitochondria (AID 1603); conditions: stronger effect = lower value;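 also: mouse liver mitochondria challenged with calcium chloride; signal normalized to the plate average as 100%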
[8] = inhibitors of polyQ protein aggregation (AID 1604); conditions: polyglutamine-induced protein aggregation inhibition assay; stronger effect = higher value; tested at 2.5 µM
[9] = enhancers of glutamate uptake in motor neurons, MN-1 cell line (AID 1612); conditions: MN-1 motor neuron cells, stronger effect = higher value;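 also: tested at 1 µM final; 0% = mean of DMSO vehicle wells on each plate; positive means more glutamate uptake than control and negative means less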
[10] = suppressors of polyglutamine aggregation in yeast, 75Q-TubH (AID 1616); conditions: S. cerevisiae 75Q-TubH polyglutamine aggregation suppression; stronger effect = higher value
[11] = reducers of polyQ inclusions in PC12 cells, cell-based, NGF-treated PC12, GFPQ80 (AID 1614); conditions: PC12 NGF-treated GFP-polyQ80 inclusion reduction;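 also: lower means fewer inclusions and 0 means no inclusions at all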
[12] = inhibitors of Cryptococcus chitosan production, flow cytometry, Cibacron Brilliant Red staining (AID 1347148); conditions: Cryptococcus neoformans chitosan, stronger effect = lower value; at 10 µM unless noted;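 also: compound exposure lasted three days at 37 degrees C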
[13] = molecular target: ATP-dependent translocase ABCB1 (Homo sapiens) (UniProt P08183); test: MDR1 (ABCB1) efflux transporter inhibition, cell-based (AID 377; in the data active = fluorescence slope change above about 50%); conditions: MDR1-expressing cells, fluorescent substrate accumulation slope; stronger effect = higher value; concentration not given here
[14] = hESC survival regulators, cell-based (AID 493140); conditions: human embryonic stem cell survival screen; stronger effect = higher value;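 also: cells exposed to compounds for four days before counting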
[15] = test system: Aerobactin synthetase IucA (Klebsiella pneumoniae, hypervirulent); test: IucA enzyme inhibition, biochemical, LOPAC library, absorbance readout (AID 1346212); conditions: IucA enzyme assay, absorbance (OD) readout; stronger effect = lower value;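 tested at 8 µM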;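 also: 100% = no compound wells and 0% = no enzyme wells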
[16] = circadian clock period modulators, cell-based, LOPAC library, luminescence reporter (AID 2774); conditions: circadian reporter cells, at 7 µM, actives lie on both sides;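 also: values are relative to mean of DMSO wells on each plate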
[17] = growth inhibition of DIPG glioma cells, dose response, cell-based, SU-DIPG-XVII, MIPE5.0, CellTiter-Glo, qHTS (AID 1347060; cut-off not given, nearly all actives have AC50 up to about 26 µM;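 as to AC50: cells exposed to compound for 48 hours before viability readout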); conditions: SU-DIPG-XVII viability, CellTiter-Glo ATP luminescence
[18] = test system: Aerobactin synthetase IucA (Klebsiella pneumoniae hvKP1); test: Biochemical IucA enzyme inhibition primary screen of the Spectrum library (AID 1346200); conditions: malachite green pyrophosphate, A620, at 8 µM, stronger effect = lower value;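 also: 100% = wells without compound and 0% = wells lacking enzyme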
[19] = growth inhibition of DIPG glioma cells, dose response, cell-based, SU-DIPG-XIII, MIPE5.0, CellTiter-Glo, qHTS (AID 1347064; cut-off not given, nearly all actives have AC50 up to about 23 µM); conditions: SU-DIPG-XIII viability, CellTiter-Glo ATP luminescence

Sequence of Mitogen-activated protein kinase 7 (Homo sapiens) (Q13164 whole entry, looked up, the tested form may be a part): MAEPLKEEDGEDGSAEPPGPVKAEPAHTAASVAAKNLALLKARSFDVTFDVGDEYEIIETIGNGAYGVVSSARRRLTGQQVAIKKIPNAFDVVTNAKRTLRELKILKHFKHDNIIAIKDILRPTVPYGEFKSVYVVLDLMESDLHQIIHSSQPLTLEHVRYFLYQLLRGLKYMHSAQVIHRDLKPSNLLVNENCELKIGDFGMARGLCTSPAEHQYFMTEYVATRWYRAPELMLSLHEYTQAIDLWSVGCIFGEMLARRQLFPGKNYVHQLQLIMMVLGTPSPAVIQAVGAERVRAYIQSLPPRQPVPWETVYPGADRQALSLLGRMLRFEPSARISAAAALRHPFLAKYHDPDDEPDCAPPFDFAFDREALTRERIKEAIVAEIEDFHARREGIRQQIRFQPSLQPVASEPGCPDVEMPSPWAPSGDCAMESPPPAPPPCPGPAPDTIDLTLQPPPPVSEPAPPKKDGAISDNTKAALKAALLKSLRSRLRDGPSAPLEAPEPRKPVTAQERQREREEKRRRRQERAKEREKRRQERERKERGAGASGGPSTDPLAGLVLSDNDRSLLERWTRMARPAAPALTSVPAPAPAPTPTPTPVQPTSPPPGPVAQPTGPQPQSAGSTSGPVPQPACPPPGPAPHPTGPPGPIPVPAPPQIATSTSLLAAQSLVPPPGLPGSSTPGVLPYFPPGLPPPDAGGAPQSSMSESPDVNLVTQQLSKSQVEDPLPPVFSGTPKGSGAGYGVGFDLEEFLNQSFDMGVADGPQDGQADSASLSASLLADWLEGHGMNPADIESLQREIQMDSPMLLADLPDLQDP
Sequence of ATP-dependent translocase ABCB1 (Homo sapiens) (P08183 whole entry, looked up): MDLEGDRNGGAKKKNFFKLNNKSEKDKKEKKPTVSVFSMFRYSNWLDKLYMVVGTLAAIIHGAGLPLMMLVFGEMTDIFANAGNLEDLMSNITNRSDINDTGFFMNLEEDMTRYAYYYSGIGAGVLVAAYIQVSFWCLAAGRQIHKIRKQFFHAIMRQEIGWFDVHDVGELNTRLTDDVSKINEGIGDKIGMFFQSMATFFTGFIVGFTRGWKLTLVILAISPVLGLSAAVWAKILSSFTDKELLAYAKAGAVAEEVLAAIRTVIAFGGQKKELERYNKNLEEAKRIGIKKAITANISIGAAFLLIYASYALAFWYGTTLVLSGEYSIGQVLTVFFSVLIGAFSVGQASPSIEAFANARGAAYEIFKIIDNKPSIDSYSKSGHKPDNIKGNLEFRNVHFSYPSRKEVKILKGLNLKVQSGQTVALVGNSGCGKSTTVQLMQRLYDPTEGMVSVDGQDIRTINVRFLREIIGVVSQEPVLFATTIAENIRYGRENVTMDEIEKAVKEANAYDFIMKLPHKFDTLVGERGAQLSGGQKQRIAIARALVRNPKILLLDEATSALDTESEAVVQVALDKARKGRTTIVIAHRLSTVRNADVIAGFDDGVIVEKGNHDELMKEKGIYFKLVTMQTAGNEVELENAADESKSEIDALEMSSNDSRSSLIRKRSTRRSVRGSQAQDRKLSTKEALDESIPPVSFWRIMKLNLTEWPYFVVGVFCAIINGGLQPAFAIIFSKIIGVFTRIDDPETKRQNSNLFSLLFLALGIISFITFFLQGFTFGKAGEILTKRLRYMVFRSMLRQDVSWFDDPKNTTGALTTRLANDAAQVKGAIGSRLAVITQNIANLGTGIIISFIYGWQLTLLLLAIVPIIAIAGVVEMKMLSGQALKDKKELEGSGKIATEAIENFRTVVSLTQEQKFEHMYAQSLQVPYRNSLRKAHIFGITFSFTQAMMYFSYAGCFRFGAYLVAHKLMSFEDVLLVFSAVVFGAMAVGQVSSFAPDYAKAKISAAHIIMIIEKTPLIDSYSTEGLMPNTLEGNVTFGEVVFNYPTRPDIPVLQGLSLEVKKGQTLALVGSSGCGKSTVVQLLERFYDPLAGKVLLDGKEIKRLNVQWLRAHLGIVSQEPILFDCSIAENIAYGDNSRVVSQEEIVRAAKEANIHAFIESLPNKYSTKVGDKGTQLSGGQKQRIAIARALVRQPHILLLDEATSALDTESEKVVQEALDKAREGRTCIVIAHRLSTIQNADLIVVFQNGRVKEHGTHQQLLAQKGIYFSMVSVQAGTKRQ

For CC(O)(CS(=O)(=O)c1ccc(F)cc1)C(=O)Nc1ccc(C#N)c(C(F)(F)F)c1 (stereo not drawn), the outcome [1] was “inactive”, the outcome [2] was “inactive” and the outcome [3] was “inactive”.
In the case of CCOC(=O)c1cncn1[C@H](C)c1ccccc1, the outcome [4] was “inactive” and the luciferase signal [5] was 52 AU (inactive).
In the case of O=C1Nc2ccc(Cl)cc2C(c2ccccc2Cl)=NC1O (stereo not drawn), the rescue above control [6] was -10.3, the cytochrome c release ratio [7] was 1.2 and the inhibition of aggregation [8] was 21.1%. For the same molecule, the glutamate uptake change [9] was -7.53% and the aggregation suppression score [10] was 0.626.
With CN1C(=O)CN=C(c2ccccc2)c2cc(Cl)ccc21 the rescue above control [6] was 0.67, the cytochrome c release ratio [7] was 0.88 and the inhibition of aggregation [8] was 26.5%. For the same molecule, the glutamate uptake change [9] was -26.8%, the inclusion score [11] was 2 and the aggregation suppression score [10] was 0.718.
Work on CC[C@@H]1/C=C/C=C/C[C@H](C)[C@@H](O)[C@](C)(O)C(=O)[C@H](C)[C@@H](O)[C@H](C)C(=O)[C@H](C)[C@@H](O)[C@H](C)/C=C/C(=O)O[C@H]2[C@@H](C)[C@@H](CC1)O[C@@]1(CC[C@@H](C)[C@@H](C[C@H](C)O)O1)[C@@H]2C yielded a rescue above control [6] of -7.82, a cytochrome c release ratio [7] of 1.21 and an inhibition of aggregation [8] of -10.6%. The glutamate uptake change [9] was 5.74%, the aggregation suppression score [10] was 0.0317 and the fold fluorescence [12] was 5.62 [at 63.2 µM] (inactive).
For COc1ccc2c(c1)C13CCCC[C@@H]1C(C2)N(C)CC3 (stereo partly drawn), the fluorescence slope change [13] was 14.1% (inactive), the survival [14] was 5.75 (inactive) and the remaining activity [15] was 108% (inactive).
For COC(=O)N1CCN(C(=O)Cc2ccc(Cl)c(Cl)c2)C(CN2CCCC2)C1 (stereo not drawn), the period change [16] was -0.045 h (inactive) and the remaining activity [15] was 101% (inactive).
In the case of CC(C)[C@]12O[C@H]1[C@@H]1O[C@]13[C@]1(O[C@H]1C[C@H]1C4=C(CC[C@@]13C)C(=O)OC4)[C@@H]2O, the AC50 [17] was 186 nM (active), the AC50 [1] was 209 nM (active) and the AC50 [2] was 83.3 nM (active). The IC50 [3] was 186 nM (active) and the fold fluorescence [12] was 4.23 [at 138.7 µM] (inactive).
With C[C@]12CCC(=O)C=C1CC[C@@H]1[C@@H]2CC[C@@]2(C)[C@H]1CC[C@]2(C)O the outcome [4] was “inactive”.
In the case of CN=C1CN(O)C(c2ccccc2)=c2cc(Cl)ccc2=N1, the rescue above control [6] was -9.17, the cytochrome c release ratio [7] was 1.33 and the inhibition of aggregation [8] was 32%. It also gave a glutamate uptake change [9] of -4.65%, an inclusion score [11] of 2 and an aggregation suppression score [10] of 1.55.
With Oc1cc2c(cc1O)[C@H]1c3ccccc3CN[C@@H]1CC2 the period change [16] was -0.1 h (inactive).
With Cc1ccc(-c2nc3ccc(C)cn3c2CC(=O)N(C)C)cc1 the activity remaining [18] was 101% (inactive) and the luciferase signal [5] was 44 AU (inactive).
In the case of C[N+]1(C)CCN(c2ccccc2)CC1, the period change [16] was -0.125 h (inactive) and the remaining activity [15] was 113% (inactive).
For CC[C@@H](C(N)=O)N1CCCC1=O, the outcome [17] was “inactive”, the outcome [19] was “inactive” and the outcome [4] was “inactive”. For the same molecule, the outcome [3] was “inactive”.
